SMILES strings stand for the structures. About 83,000 compounds went through this panel and 20% of them were active in at least one assay; those are over-represented in the sample as a whole.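 Single-concentration screen, 48 h exposure, 96-well plates. Endpoint: percent growth. Below 10 = active.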 Unmarked numbers belong to inactive results. Active and inactive are the calls of the source.

40 compounds from PubChem BioAssay (NCI) can be followed below.

This experiment relates to NCI-H322M lung. Briefly: NCI-60 one-dose screen, 48 h (100 = growth as untreated, 0 = no growth, -100 = all killed). The conditions noted are these: 10 µM unless noted. As to the method: Growth inhibition of the NCI-H322M human Non-Small Cell Lung tumor cell line is measured as a screen for anti-cancer activity. Cells are grown in 96 well plates and exposed to the test compound for 48 hours. Compounds are tested at a single concentration, which is 10^-5 M for most compounds. The reported endpoint is percent growth (GI% or GIPRCNT), where numbers from 0 - 100% represent growth inhibition, and numbers from -100% - 0 represent cell death. For example, a value of 40 represents 60% growth inhibition. A value of 0 means no net growth occurred over the course of the experiment. A value of -40 indicates 40% of cells at the beginning of the experiment died by the end of the experiment. A value of -100 means all cells are dead at the end of the experiment.
NCI-60 Human Tumor Cell Lines Screen was performed using the standard one-dose NCI protocol, which is described in more detail at https://dtp.cancer.gov/discovery_development/nci-60/default.htm.
Compounds with GIPRCNT values below 10 were considered active. Activity score was based on GIPRCNT using the following formula: […]
Score is 0 for GIPRCNT values of 100 or above, 50 for GIPRCNT values of 0, and 100 for GIPRCNT values of -100.
As to `O=C1N(C2CCCCC2)C(=O)N1C1CCCCC1`, the growth is 35.2%.

For `CC(C)[C@]12O[C@H]1[C@@H]1O[C@]13[C@]1(O[C@H]1C[C@H]1C4=C(CC[C@@]13C)C(=O)OC4)[C@@H]2OC(=O)CN(C)C`, the growth is -7.07% (active).

For `COc1ccc(C2CC(c3cccc(Nc4ccnc5cc(Cl)ccc45)c3)=NN2C=O)cc1` (stereo not given), the growth was 62.5%.

For the compound `Cc1cc(C)n(C(=O)c2nn(-c3ccc(Cl)cc3)cc2O)n1`, the growth was 37.2%.

As to `CCCn1cnc2c1c(=O)n(CCCCC(C)=O)c(=O)n2C`, the growth is 97.4%.

Take `N#Cc1c(N2CCOCC2)nc2sc3cc(Cl)ccc3n2c1=N`: the growth was 117%.

For the compound `COc1ccc(-c2c(-c3cc(OC)c(OC)c(OC)c3)noc2N)cc1`, the growth is 43.2%.

For `O=[N+]([O-])c1cnc(Sc2ccncn2)c([N+](=O)[O-])c1`, the growth is 108%.

Turning to `Cc1nn(-c2ccc(Cl)cc2)c2nc3c(nc12)c(=O)oc1ccccc13`, the growth was 116%.

In the case of `C[n+]1ccc(C#N)c2ccccc21`, the growth was 98%.

In the case of `COc1cc(/C=C/C(=O)c2c(-c3ccc(Cl)cc3)nc3sc(C)nn23)cc(OC)c1OC`, the growth was 87.5%.

As for `COc1ccc2c(c1)C(=O)c1c-2c(=O)n(CCCCCCC(=O)NO)c2ccccc12`, the growth is -3.32% (active).

Turning to `CCn1c2ccccc2c2ccc(C(C)=O)cc21`, the growth is 126%.

For the compound `O=C(C=C=Nc1ccccc1)C(=O)N=C=Cc1ccccc1`, the growth is 93.9%.

Take `C[C@]12CC[C@@H]3c4ccc(O)c([N+](=O)[O-])c4CC[C@H]3[C@@H]1CC[C@@H]2NS(=O)(=O)c1ccc(C(F)(F)F)cc1`: the growth was 54.1%.

As to `NNC(=O)C1CC2c3ccccc3C1c1ccccc12` (stereo not given), the growth was 116%.

Take `COc1cc(NC(=O)c2cc3ccccc3cc2O)c(OC)cc1Cl`: the growth was -3.14% (active).

For `CCOc1nc(-c2ccccc2)cc2c(O)c(-c3nnco3)[nH]c(=O)c12`, the growth is 65.3%.

For `Nc1ccc2c3c(cccc13)-c1ccccc1-2`, the growth is 75.1%.

For the compound `O=C1OCC/C1=C\OCCCO/C=C1\CCOC1=O`, the growth is 100%.

Consider `CCCCCCCC/C=C\CCCCCCCCOc1ccccc1CC(=O)NCC[N+]1(C)CCCC1`, for which the growth was 103%.

Regarding `Cc1nc(N)[nH]c(=O)c1C`, the growth is 96.6%.

Turning to `COc1ccc(C(=O)C(C)Br)cc1OC` (stereo not given), the growth is 99%.

On to `c1ccc(Nc2nnc(-c3cc(-c4cccnc4)n(-c4ccccc4)n3)s2)cc1`, for which the growth was 109%.

For `CCC1=C(c2ccc(OC)cc2)C(C)(C)Oc2cc(O)c(CN3CCCC3)cc21`, the growth is 92%.

As to `COC(=O)CCC1=C(C)C(C)=N/C1=C\c1[nH]c(-c2ccc[nH]2)cc1OC`, the growth is 12.1%.

Regarding `CO[C@H]1CC(O[C@@H]2/C(C)=C/C[C@@H]3C[C@@H](C[C@]4(CC[C@H](C)[C@@H](C5CCCCC5)O4)O3)OC(=O)[C@@H]3C=C(C)/C(=N/O)[C@H]4OC/C(=C\C=C\[C@@H]2C)[C@]43O)O[C@@H](C)C1O` (stereo not given in full), the growth is -78% (active).

For the compound `CN(CCOc1ccc(CC2SC(=O)NC2=O)cc1)c1ccccn1` (stereo not given), the growth is 95.3%.

Regarding `O=C(Nc1ccc(Nc2ccncc2)cc1)c1ccc(Nc2ccnc3ccc([N+](=O)[O-])cc23)cc1[N+](=O)[O-]`, the growth was 89.5%.

With `CCCCCCCCCCCCCCCCCc1nccn1CCO`, the growth was 78.1%.

On to `CN(CC(=O)N(Cc1ccc(C2CCCCC2)cc1)c1ccc(C(=O)O)cc1)S(=O)(=O)c1c(F)c(F)c(F)c(F)c1F`, for which the growth was 86.4%.

In the case of `COc1cc2cn3c4ccc(O)cc4nc(N)c3c2cc1OC`, the growth was 28.7%.

On to `Clc1ccccc1[C@@H]1C[C@@H]2Cc3cc(Br)c4ccccc4c3N1O2`, for which the growth was 61%.

In the case of `CCOc1ccccc1C(=O)OCC(=O)Nc1cccc(S(=O)(=O)N(C)C)c1`, the growth was 124%.

Turning to `CC/C(=C\c1ccc(N(C)C)cc1)c1ccncc1`, the growth is 94.6%.

`ClC1=C(Cl)C(Cl)=C(Cl)C1=Cc1ccc(Cl)cc1`: the growth was 107%.

As for `Oc1[nH]c2ccc(Cl)cc2c1/C=c1/ccc2c(c1)N=C(c1ccc(C(F)(F)F)cc1)N=2`, the growth was 84.3%.

With `CN1COc2ccc3ccccc3c2C1`, the growth is 91.4%.

Turning to `CCCCc1nc(Cl)c(CO)n1Cc1ccc(-c2ccccc2-c2nn[nH]n2)cc1`, the growth was 97.1%.

On to `Cc1cc(C)c(OC(=O)CSc2nc3ccccc3c(=O)n2CCc2ccccc2)cc1C`, for which the growth is 89.3%.
